Screen size: about 310,000 compounds; about 2,200 (0.71%) showed an effect of 50% or more. The effect is printed as a negative number. What follows is part of a selection rich in strong results, with near analogues and random picks from the rest.
What follows are compounds tested against human ether-à-go-go-related gene (hERG) potassium channel (human, UniProt Q12809) (assay: primary screen, population patch clamp on CHO cells stably expressing hERG; higher = less effect of the substance).
human ether-à-go-go-related gene (hERG) potassium channel, sequence (Q12809 whole entry, looked up): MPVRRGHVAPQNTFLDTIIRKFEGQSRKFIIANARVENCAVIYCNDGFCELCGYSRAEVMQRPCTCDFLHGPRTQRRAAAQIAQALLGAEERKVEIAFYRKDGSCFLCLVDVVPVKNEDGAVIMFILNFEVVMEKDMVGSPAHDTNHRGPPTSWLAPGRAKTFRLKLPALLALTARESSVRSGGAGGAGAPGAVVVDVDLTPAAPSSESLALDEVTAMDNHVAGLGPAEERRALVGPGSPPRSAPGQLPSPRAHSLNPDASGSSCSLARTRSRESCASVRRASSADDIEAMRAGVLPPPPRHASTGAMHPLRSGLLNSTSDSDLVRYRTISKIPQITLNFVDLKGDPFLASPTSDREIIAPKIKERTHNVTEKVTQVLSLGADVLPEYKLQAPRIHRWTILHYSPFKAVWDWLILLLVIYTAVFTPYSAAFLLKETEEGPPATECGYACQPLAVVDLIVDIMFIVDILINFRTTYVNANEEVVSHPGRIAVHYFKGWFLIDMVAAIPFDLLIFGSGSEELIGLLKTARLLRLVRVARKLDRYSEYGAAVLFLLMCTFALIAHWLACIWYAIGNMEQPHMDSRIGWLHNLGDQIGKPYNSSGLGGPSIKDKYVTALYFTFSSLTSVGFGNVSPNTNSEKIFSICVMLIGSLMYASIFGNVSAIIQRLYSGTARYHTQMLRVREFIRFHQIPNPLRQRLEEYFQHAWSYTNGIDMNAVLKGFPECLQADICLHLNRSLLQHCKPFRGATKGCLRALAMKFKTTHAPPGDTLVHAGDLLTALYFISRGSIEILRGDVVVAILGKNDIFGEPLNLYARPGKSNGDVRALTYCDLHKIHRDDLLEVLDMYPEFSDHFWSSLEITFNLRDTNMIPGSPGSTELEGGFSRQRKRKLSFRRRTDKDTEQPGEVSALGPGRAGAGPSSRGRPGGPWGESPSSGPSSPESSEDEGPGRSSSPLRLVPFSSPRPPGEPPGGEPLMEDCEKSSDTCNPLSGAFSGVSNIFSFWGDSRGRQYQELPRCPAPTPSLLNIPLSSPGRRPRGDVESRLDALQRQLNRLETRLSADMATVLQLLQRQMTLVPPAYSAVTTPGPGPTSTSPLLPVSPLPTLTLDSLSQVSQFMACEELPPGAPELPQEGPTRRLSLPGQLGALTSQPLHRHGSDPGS

Row | SMILES | hERG current change (%, negative = inhibition) at 1uM [%]
1 | CC(C)[C@@H](C(=O)NC1CCN(Cc2ccccc2)CC1)N1C(=O)N2CCc3c([nH]c4ccccc34)[C@@]2(C)C1=O | -4.75
2 | CCOc1ccc(-n2c(-c3ccc(Cl)cc3)c[n+]3c2SCC3)cc1.[Br-] | -60.8
3 | O=C(CN1CCN(S(=O)(=O)c2ccc(F)cc2)CC1)Nc1ccc2c(c1)OCO2 | -8
4 | COc1ccc(S(=O)(=O)NC2CCCCC2)cc1C(=O)N1CCCCC1 | 0.2
5 | COc1ccccc1N(C)S(=O)(=O)c1ccc(Cl)c(C(=O)NC2=NCCS2)c1 | 21.6
6 | Cc1nc(-c2ccc(C(=O)N3CCCC3)cc2)cs1 | 9.11
7 | O=C(CN1CCN(c2ccc(F)cc2)CC1)Nc1ccc(-n2cnnn2)cc1 | 8.42
8 | COc1ccc(CCNC(=O)CNS(=O)(=O)c2ccc(Br)s2)cc1OC | 1.45
9 | CCCCN(CC)CCCNC(=O)c1cn(CC)c2ccc(S(=O)(=O)N3CCc4ccccc4C3)cc2c1=O | -71.9
10 | CC1CN(C(=O)COC(=O)COc2ccc(C#N)cc2)CC(C)O1 (centres unmarked) | 11.6
11 | COc1ccc(-c2nc3cc(C)ccn3c2NCC2CCCO2)cc1OC.Cl (centres unmarked) | -55.3
12 | CC(OC(=O)CCC(=O)c1ccccc1)C(=O)Nc1ccc(F)cc1 (centres unmarked) | -299
13 | O=C1/C(=C/c2cccc(Cl)c2)CSc2sccc21 | 16
14 | CC(Oc1ccccc1)C(=O)N=C1SC2CS(=O)(=O)CC2N1CCc1ccccc1 (centres unmarked) | 8.75
15 | Br.O=C(CN1C2=NCCCN2c2ccccc21)c1cccc(Br)c1 | -28.6
16 | CCCCCC(=O)N1CCN(CCN=CC2=C(O)CC(c3cccs3)CC2=O)CC1 (centres unmarked) | -109
17 | O=C(CNC(=O)c1ccc(F)cc1)c1ccc(Cl)cc1 | 19.6
18 | COc1ccc(Cl)cc1S(=O)(=O)Oc1ccc(NC(C)=O)cc1 | -58.8
19 | CCOC(=O)C1(Cc2ccccc2)CCN(Cc2nccn2CC)CC1 | 8.81
20 | CCOC(=O)c1c(NC(=O)C2C3C=CC(C3)C2C(=O)O)sc2c1CC(C)(C)OC2 (centres unmarked) | 2.99
21 | C=CCNC(=O)c1sc(=S)n(-c2ccc(C(=O)OCC)cc2)c1N | 2.24

Row | SMILES | hERG current change (%, negative = inhibition) at 1uM [%]
22 | CCOc1ccc(C(=O)C[n+]2ccc(C(=O)NCc3ccccc3)cc2)cc1.[Br-] | 4.11
23 | COc1ccccc1C(=O)Nc1ccon1 | -0.0061
24 | CN(c1ccccc1)S(=O)(=O)c1cc(C(=O)N2CCN(c3ccccn3)CC2)ccc1Cl | 16.5
25 | CN1CSC2=C(C#N)C(c3cccc(OCc4ccccc4)c3)CC(=O)N2C1 (centres unmarked) | 4.22
26 | Cl.N=c1n(CCN2CCCCC2)c2ccccc2n1CC(O)COc1ccccc1 (centres unmarked) | -32.7
27 | COc1ccc(N(C(=O)c2ccccc2OC)C2C=CS(=O)(=O)C2)c(OC)c1 (centres unmarked) | 14.4
28 | COC(=O)c1ccccc1NC(=O)CNc1cc(Cl)ccc1N1CCOCC1 | -0.671
29 | CCOC(=O)N1CCC(N2C(=O)c3ccccc3C2Nc2ccccc2)CC1 (centres unmarked) | 6.14
30 | Cc1cc2nnc(SCc3ccccc3)n2c(N)n1 | -5.86
31 | Cc1c(CN(C)C(=O)/C=C/c2ccc([N+](=O)[O-])cc2)cnn1C | -65.5
32 | CC(C)OCCCn1c(=N)c(S(=O)(=O)c2ccccc2)cc2c(=O)n3ccccc3nc21 | -0.118
33 | CN(C)C/C=C(\c1ccc(Br)cc1)c1cccnc1.Cl.O | -35.3
34 | Cc1nonc1NC(=O)CSc1nnc(-c2ccoc2C)n1-c1cccc(Cl)c1 | -58.8
35 | OCC1(CCOc2ccccc2)CCN(Cc2cn[nH]c2-c2ccccc2)CC1 | -68.3
36 | CC(C)CCNC(=O)Cc1csc(-c2ccccc2)n1 | 6.54
37 | COc1ccccc1S(=O)(=O)Cc1ccc(C(=O)NCCN2CCCC2)o1 | 14.2
38 | CC(C)CC(=O)N1CCC(N(CCc2ccccc2)Cc2ccccc2)CC1.O=C(O)C(=O)O | 7.09
39 | Cl.O=C(NCCCn1ccnc1)c1ccc(N2CCCCCC2)c([N+](=O)[O-])c1 | -51.6
40 | COc1cc(OC)cc(C(C)=O)c1 | 14.7
41 | CCCCN(C)C(=S)Nc1ccc2nc(N3CCN(CC)CC3)cc(C)c2c1 | -46.4
42 | CCOC(=O)Cc1csc(NC(=O)c2ccc(OC)c(OC)c2)n1.Cl | -6.29

Row | SMILES | hERG current change (%, negative = inhibition) at 1uM [%]
43 | Cc1ccc(NCc2nnc(SCCN3CCCCC3)n2CC2CCCO2)c(C)c1 (centres unmarked) | -10.7
44 | CN1CCN(C(=S)SCC(=O)Nc2ccc(Cl)cc2C(=O)c2ccccc2)CC1 | -5.6
45 | COc1cccc(N2CC(C(=O)N3CCC4(CC3)CC(=O)c3ccccc3O4)CC2=O)c1 (centres unmarked) | 3.79
46 | C/C=C\C(=O)Nc1cccc(C2=NOC3(C2)C[C@@H](C(N)=O)N(C(=O)c2ccccc2)C3)c1 (some centres unmarked) | 11.6
47 | Cc1ccc(NC(=O)CSc2ccccc2NC(=O)c2cccc(Cl)c2)cc1Cl | 0.293
48 | CCCCN(CCCC)CCNC(=O)CN1C(=O)CSc2ccc(S(=O)(=O)N3CCOCC3)cc21 | -3.76
49 | CCCN1CCC(N(CCc2ccccc2)Cc2ccccc2)CC1 | -73.2
50 | O=C(c1ccccc1)N1CCN(c2ccccc2F)CC1 | 9.77
51 | Cc1ccc(Cl)cc1NS(=O)(=O)Cc1ccccc1 | 14.1
52 | CCCCCn1c(CCCNC(=O)CC)nc2ccccc21 | -52.3
53 | O=C1CS/C(=N/N=C2C3CC4CC(C3)CC2C4)N1 | -4.65
54 | O=C(CN(C(=O)c1csnn1)c1ccccc1C(F)(F)F)NC1CCCCC1 | 14.5
55 | C=CC[N+]1(CC=C)CCOCC1.[Br-] | 34.2
56 | Cc1nc(SCCC(=O)O)c2cc(-c3ccccc3)sc2n1 | 6.67
57 | COc1cc(/C=N/Nc2nc3ccccc3[nH]2)cc(Br)c1OCC(=O)N(C)C | 0.153
58 | COc1ccccc1Nc1nc(N)nc(CN2CCN(c3ccccc3F)CC2)n1 | -9.68
59 | COCCNC(=S)N(Cc1cccs1)Cc1cc2cccc(C)c2[nH]c1=O | 15.9
60 | Cc1nc2ccccc2cc1C(=O)Nc1ccccc1Cl | 3.5
61 | CCCCc1nn(-c2cc(Cl)ccc2OC)c2c1C(=O)CCC2 | 12.2
62 | CCc1c(C)nc2ncnn2c1NCc1cccs1 | 6.69
63 | N#Cc1ccccc1OCCCNC1CCCC1.O=C(O)C(=O)O | 2.23

Row | SMILES | hERG current change (%, negative = inhibition) at 1uM [%]
64 | CCOC(=O)CON1C(=O)C(C)(C)N(OCC(=O)OCC)C(=O)C1(C)C | 15.7
65 | Cc1nc([N+](=O)[O-])cn1CC(=O)Nc1ccc(Cl)cc1 | 14.3
66 | CN(C(=O)CSc1nc2ccc(Br)cc2c(=O)n1Cc1ccco1)C1CCS(=O)(=O)C1 (centres unmarked) | -83.1
67 | COc1cccc(OC)c1OCCCCN1CCC(Cc2ccccc2)CC1.O=C(O)C(=O)O | -78.6
68 | CCOc1cccc2sc(N(CCCN(C)C)C(=O)c3ccc(C(=O)c4ccccc4)cc3)nc12.Cl | -29.5
69 | CCCN1Cc2cccc(C(=O)NCc3ccc(C)cc3)c2C1=O | -4.32
70 | CCn1c(=O)c(C(=O)CN(C)Cc2cccc(OC)c2OC)c(N)n(Cc2ccccc2)c1=O | -18.3
71 | Cl.Clc1ccc(OCCCCN2CCc3ccccc3C2)cc1 | -8.64
72 | CCOc1ccc(C(=S)N2CCCC2)cc1 | 5.79
73 | COc1ccc(N2C(=O)CC(N3CCN(C4CCc5ccccc5C4)CC3)C2=O)cc1 (centres unmarked) | -37.7
74 | CC(C)OC(=O)CSc1nc2c(cc1C#N)CCCCC2 | 10.2
75 | CCOC(=O)C1(CC2CC2)CCN(Cc2cn[nH]c2-c2ccccc2)CC1 | -65.5
76 | O=C(Nc1ccccc1N1CCN(C(=O)c2ccc(Cl)cc2)CC1)c1cccc([N+](=O)[O-])c1 | -65.2
77 | Cc1cc(C)cc(NC(=O)CSc2nnc(CNC(=O)c3ccco3)n2C)c1 | 14.2
78 | COc1cc(C(=O)O)ccc1OCc1ccncc1 | 14.1
79 | COc1ccc(C(C(O)C(=O)c2c[nH]c3ccccc23)N2CCN(c3ccccc3)CC2)cc1 (centres unmarked) | 4.75
80 | CC(C)Oc1ccc(C(=O)OCC(=O)NCCNC(=O)COC(=O)c2ccc(OC(C)C)cc2)cc1 | 8.62
81 | CCNC(=O)c1cc2c(=O)n3cccc(C)c3nc2n(Cc2ccc(C)cc2)c1=N | -97.1
82 | O=C(NCc1ccc(OC(F)(F)F)cc1)C1CC2Cn3c(nc4ccccc43)C2N1c1ccccc1 (centres unmarked) | -15.8
83 | O=C(CN=C1NS(=O)(=O)c2ccccc21)OCC(=O)c1ccccc1 | 10.8

Source: publication PMC4336329 (PLoS ONE, 2015)
